# Reference: PubChem BioAssay (NCATS)
# Inconclusive results are not listed. Where a call stands in place of a potency, no number is given. The source made the active and inactive calls. Unless noted, the call rests on the fitted dose curve; in most records, active means well fitted curve in the direction sought with a large enough effect; inconclusive means small, poorly fitted or top-dose-only effect, or another doubt; inactive means no such curve, though single readings can be large; an effect the other way counts as inactive or inconclusive.
# Assays:
# [1] = molecular target: Calcium and integrin-binding protein 1 (Homo sapiens) (UniProt Q99828); experiment: Validation qHTS for Identification of Calcium Integrin Binding protein 1 (CIB1) Competitor (AID 1508618)
# Method in brief: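 CIB1-GST (1 uM final) incubated 15 min at room temperature with compounds (up to 114 uM), then FITC-labelled alphaIIb peptide (100 nM) added. FP read (Ex 480/Em 540) after 15 min, pH 7.4 buffer containing 5 mM CaCl2.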
# Papain (Carica papaya) = Papain (Carica papaya) (UniProt P00784); experiment: Primary qHTS assay for inhibitors of the protease papain (AID 1645873);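 further: papain turnover of Z-FR-AMC read as the AMC fluorescence gain over 10 min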; further: potency means the concentration at half of the fitted maximal effect
# [2] = molecular target: Rap guanine nucleotide exchange factor 3 (Homo sapiens) (UniProt O95398); experiment: Confirmatory qHTS for agonist of cAMP-regulated guanine nucleotide exchange factor 3 (EPAC1) (AID 1645881);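 further: EPAC1 catalysed release of BODIPY-GDP from Rap1B seen as fluorescence loss; nearly all actives have a fitted effect of over 75% in size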
# [3] = molecular target: Rap guanine nucleotide exchange factor 4 (Homo sapiens) (UniProt Q8WZA2); experiment: Confirmatory qHTS for agonist of cAMP-regulated guanine nucleotide exchange factor 4 (EPAC2) (AID 1645884);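 further: nucleotide exchange releases bodipy-GDP from Rap1 and this lowers its fluorescence; nearly all actives have a fitted effect of over 65% in size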
# [4] = molecular target: Rap guanine nucleotide exchange factor 4 (Homo sapiens) (UniProt Q8WZA2); experiment: Confirmatory qHTS for antagonist of cAMP-regulated guanine nucleotide exchange factor 4 (EPAC2) (AID 1645885); further: nearly all actives have a fitted effect of over 25% in size; further: potency means the concentration at half of the fitted maximal effect
# [5] = molecular target: Catechol O-methyltransferase (Homo sapiens) (UniProt P21964); experiment: Confirmatory Screen for Target Class Profiling of Small Molecule Inhibitors of Methyltransferases (AID 1745852; calls by dose curve); details: MTase-Glo luminescence, SAH detection, recombinant enzyme; measured here: COMT max response; stronger effect = lower value
# [6] = molecular target: Guanidinoacetate N-methyltransferase (Homo sapiens) (UniProt Q14353); experiment: as above; details: MTase-Glo luminescence, SAH detection, recombinant enzyme; activity change, negative = inhibition: at 57.3 µM (top of the series)
# [7] = molecular target: Nicotinamide N-methyltransferase (Homo sapiens) (UniProt P40261); experiment: as above; details: MTase-Glo luminescence, SAH detection, recombinant enzyme; measured here: NNMT max response; stronger effect = lower value
# [8] = molecular target: Phenylethanolamine N-methyltransferase (Homo sapiens) (UniProt P11086); experiment: as above; details: MTase-Glo luminescence, SAH detection, recombinant enzyme; measured here: PNMT max response; stronger effect = lower value
# [9] = molecular target: Rap guanine nucleotide exchange factor 3 (Homo sapiens) (UniProt O95398); experiment: Confirmatory qHTS for antagonist of cAMP-regulated guanine nucleotide exchange factor 3 (EPAC1) (AID 1645880); further: nearly all actives have a fitted effect of over 55% in size
# Method in brief: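 Nucleotide exchange uses 100 nM EPAC1, 250 nM RAP1B-BODIPY-GDP and 50 uM GDP, with compounds in a concentration-titration series. After 5 min at room temperature, fluorescence (480 nm ex/540 nm em) is read every 5 min for 30 min. Data are normalized to control ATA and DMSO.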
# [10] = Counterscreen qHTS for small molecule stabilizers of the endoplasmic reticulum resident proteome: GLuc-NoTag assay (AID 1508627);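 further: SH-SY5Y cells given compound then 100 nM thapsigargin to empty ER calcium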
# Method in brief: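 SH-SY5Y cells stably expressing constitutively secreted GLuc without SERCaMP tag, exposed to compound for 19 hr, then to 100 nM thapsigargin for 4 hr at 37C. Medium luciferase was read by coelenterazine luminescence without lysis.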
# [11] = Confirmatory qHTS for small molecule stabilizers of the endoplasmic reticulum resident proteome: Secreted ER Calcium Modulated Protein (SERCaMP) assay (AID 1508628); further: nearly all actives have a fitted effect of over 40% in size
# Method in brief: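 SH-SY5Y cells stably expressing GLuc-SERCaMP, treated 16 h with compound (primary 1.53, 7.67, 38.3 uM; confirmation 11 concentrations, up to 76.6 uM), then 100 nM thapsigargin for 4 h. Secreted Gaussia luciferase in medium read by coelenterazine luminescence.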
# [12] = Primary qHTS for small molecule stabilizers of the endoplasmic reticulum resident proteome: Secreted ER Calcium Modulated Protein (SERCaMP) assay (AID 1508630)
# Method in brief: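 GLuc-SERCaMP-expressing SH-SY5Y cells, pretreated 16 h with compound, are challenged with thapsigargin to empty ER calcium stores; after 4 h, coelenterazine is added directly to the medium and luminescence is imaged.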
# Sequence of Rap guanine nucleotide exchange factor 4 (Homo sapiens) (Q8WZA2 whole entry, looked up): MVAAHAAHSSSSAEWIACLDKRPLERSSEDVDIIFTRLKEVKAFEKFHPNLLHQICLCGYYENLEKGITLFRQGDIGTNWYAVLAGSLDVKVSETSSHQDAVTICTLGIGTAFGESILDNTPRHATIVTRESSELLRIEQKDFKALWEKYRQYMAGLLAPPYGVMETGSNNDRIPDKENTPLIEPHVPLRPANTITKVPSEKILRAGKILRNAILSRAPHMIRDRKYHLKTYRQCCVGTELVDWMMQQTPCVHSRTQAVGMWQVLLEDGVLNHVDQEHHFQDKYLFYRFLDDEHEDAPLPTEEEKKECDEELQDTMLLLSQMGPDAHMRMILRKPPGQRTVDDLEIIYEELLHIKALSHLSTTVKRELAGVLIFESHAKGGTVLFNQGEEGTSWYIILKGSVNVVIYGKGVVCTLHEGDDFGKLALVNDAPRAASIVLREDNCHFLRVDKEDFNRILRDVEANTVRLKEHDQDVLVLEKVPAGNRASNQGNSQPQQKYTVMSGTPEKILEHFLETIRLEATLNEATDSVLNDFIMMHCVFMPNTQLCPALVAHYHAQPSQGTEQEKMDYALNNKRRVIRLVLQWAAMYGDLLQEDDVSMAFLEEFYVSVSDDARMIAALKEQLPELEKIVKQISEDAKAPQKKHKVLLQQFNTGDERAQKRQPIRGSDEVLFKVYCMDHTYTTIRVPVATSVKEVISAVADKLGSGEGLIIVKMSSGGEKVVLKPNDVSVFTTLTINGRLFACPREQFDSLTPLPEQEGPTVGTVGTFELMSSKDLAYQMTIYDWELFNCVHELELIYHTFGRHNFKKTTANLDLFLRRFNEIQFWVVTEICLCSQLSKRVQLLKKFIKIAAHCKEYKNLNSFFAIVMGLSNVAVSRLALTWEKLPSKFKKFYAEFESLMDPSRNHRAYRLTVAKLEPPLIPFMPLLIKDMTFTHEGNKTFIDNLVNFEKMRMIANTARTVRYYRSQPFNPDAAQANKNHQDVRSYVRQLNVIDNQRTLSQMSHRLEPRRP
# Sequence of Calcium and integrin-binding protein 1 (Homo sapiens) (Q99828 whole entry, looked up): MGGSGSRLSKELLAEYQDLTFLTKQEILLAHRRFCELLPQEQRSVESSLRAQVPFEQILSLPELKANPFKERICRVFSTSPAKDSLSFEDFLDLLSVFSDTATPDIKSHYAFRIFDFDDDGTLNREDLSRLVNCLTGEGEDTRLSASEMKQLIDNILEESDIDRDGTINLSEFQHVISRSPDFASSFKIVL
# Sequence of Rap guanine nucleotide exchange factor 3 (Homo sapiens) (O95398 whole entry, looked up): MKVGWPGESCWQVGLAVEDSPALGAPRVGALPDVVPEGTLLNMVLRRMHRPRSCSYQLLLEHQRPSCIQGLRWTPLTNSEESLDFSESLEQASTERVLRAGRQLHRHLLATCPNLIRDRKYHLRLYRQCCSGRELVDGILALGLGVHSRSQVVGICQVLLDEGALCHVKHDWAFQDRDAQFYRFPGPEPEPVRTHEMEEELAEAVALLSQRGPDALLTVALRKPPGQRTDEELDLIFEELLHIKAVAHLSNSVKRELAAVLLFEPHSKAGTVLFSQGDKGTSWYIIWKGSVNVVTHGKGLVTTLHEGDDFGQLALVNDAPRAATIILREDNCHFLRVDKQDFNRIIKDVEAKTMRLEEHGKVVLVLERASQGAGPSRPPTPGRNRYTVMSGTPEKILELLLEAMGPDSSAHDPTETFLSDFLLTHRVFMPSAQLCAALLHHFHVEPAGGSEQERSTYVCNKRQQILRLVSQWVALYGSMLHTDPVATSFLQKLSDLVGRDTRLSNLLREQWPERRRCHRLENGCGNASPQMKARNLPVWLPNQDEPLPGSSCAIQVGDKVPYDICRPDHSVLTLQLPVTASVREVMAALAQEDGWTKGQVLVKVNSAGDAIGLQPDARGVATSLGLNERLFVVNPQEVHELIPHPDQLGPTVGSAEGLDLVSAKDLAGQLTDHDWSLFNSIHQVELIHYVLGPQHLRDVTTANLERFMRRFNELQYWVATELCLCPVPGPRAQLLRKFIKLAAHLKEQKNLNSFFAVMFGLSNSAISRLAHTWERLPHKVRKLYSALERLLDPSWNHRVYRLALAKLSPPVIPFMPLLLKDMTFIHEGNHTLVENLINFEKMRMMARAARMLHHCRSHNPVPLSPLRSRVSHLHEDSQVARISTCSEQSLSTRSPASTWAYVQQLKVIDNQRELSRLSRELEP
# Sequence of Nicotinamide N-methyltransferase (Homo sapiens) (P40261 whole entry, looked up): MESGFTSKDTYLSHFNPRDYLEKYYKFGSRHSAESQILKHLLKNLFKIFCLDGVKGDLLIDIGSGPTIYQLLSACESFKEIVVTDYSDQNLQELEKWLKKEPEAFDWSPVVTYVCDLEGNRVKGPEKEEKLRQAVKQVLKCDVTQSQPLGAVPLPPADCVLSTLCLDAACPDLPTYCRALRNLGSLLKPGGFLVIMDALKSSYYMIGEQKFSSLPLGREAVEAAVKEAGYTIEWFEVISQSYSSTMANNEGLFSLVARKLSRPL
# Sequence of Papain (Carica papaya) (P00784 whole entry, looked up): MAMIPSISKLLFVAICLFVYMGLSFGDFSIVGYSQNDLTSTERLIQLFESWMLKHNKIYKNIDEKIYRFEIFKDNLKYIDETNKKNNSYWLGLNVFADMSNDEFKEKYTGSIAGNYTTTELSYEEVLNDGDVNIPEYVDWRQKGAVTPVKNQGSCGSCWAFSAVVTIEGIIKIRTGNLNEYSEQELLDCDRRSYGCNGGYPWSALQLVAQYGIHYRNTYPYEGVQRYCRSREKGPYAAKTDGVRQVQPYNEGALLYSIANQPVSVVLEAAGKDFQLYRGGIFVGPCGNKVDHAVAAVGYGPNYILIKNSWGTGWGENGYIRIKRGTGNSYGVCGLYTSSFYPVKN
# Sequence of Phenylethanolamine N-methyltransferase (Homo sapiens) (P11086 whole entry, looked up): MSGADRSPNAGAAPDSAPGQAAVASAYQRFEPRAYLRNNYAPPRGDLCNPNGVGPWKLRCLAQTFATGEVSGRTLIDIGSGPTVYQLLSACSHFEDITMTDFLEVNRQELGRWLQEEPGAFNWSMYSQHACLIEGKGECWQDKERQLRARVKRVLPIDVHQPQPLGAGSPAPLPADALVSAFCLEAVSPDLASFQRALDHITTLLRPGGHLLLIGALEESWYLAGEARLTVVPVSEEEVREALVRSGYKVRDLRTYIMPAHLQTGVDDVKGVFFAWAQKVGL
# Sequence of Catechol O-methyltransferase (Homo sapiens) (P21964 whole entry, looked up): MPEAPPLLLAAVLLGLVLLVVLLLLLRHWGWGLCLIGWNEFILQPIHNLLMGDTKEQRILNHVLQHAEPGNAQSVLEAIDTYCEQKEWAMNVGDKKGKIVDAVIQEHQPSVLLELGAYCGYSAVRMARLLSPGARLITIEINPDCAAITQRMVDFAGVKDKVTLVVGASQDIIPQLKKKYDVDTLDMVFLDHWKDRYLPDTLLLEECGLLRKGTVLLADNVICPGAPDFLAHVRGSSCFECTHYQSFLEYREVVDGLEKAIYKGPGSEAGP
smiles,measurement,setting,value
CC1C(=O)N(C)C(=O)c2nc[nH]c21 (stereo unspecified),Potency,[1],inactive
same,Potency,Papain (Carica papaya),inactive
C[C@H](NC(=O)/C(C#N)=C/c1ccc(O)c(O)c1)c1ccccc1,Potency,[1],inactive
same,Potency,Papain (Carica papaya),inactive
same,Potency,[2],inactive
same,Potency,[3],inactive
same,Potency,[4],inactive
same,activity,[5],72.5%
same,"activity change, negative = inhibition",[6],2.74%
same,activity,[7],-55.4%
same,activity,[8],-2.26%
Cc1cccc(C2CN(C)CCc3c2cc(O)c(O)c3Cl)c1 (stereo unspecified),Potency,[1],inactive
same,Potency,Papain (Carica papaya),inactive
CC(=O)C(C)=O,Potency,[1],inactive
same,Potency,Papain (Carica papaya),inactive
CC1=C(C(=O)O)N2C(=O)[C@@H](NC(=O)C(N)C3=CCC=CC3)[C@H]2SC1 (stereo partly specified),Potency,[1],inactive
same,Potency,Papain (Carica papaya),inactive
c1ccc(C(NCCNC(c2ccccc2)c2ccccc2)c2ccccc2)cc1,Potency,[1],inactive
same,Potency,Papain (Carica papaya),inactive
CCCC(=O)NCCc1c2n(c3ccc(OC)cc13)CCCc1ccccc1-2,Potency,[1],inactive
same,Potency,[9],inactive
same,Potency,[2],inactive
same,Potency,[3],inactive
same,Potency,[4],7.84 µM (active)
CC[C@H](NC(=O)c1c(C)c(-c2ccccc2)nc2ccccc12)c1ccccc1,Potency,[1],inactive
same,Potency,Papain (Carica papaya),inactive
CCc1ccc2c(-c3cccc(Cl)c3)nc(=O)n(CC)c2n1,Potency,[1],inactive
same,Potency,Papain (Carica papaya),inactive
O=C1NC(=O)c2cc(Nc3ccccc3)c(Nc3ccccc3)cc21,Potency,[1],inactive
same,Potency,Papain (Carica papaya),inactive
OC[C@H]1O[C@H](n2cnc3c(N[C@H]4CCC[C@@H]4O)ncnc32)[C@H](O)[C@@H]1O,Potency,[1],inactive
same,Potency,Papain (Carica papaya),inactive
CN1Cc2sccc2C(c2ccc(O)c(O)c2)C1 (stereo unspecified),Potency,[1],inactive
same,Potency,Papain (Carica papaya),inactive
same,activity,[5],138%
same,"activity change, negative = inhibition",[6],1.26%
same,activity,[7],-9.55%
same,activity,[8],2.33%
CNc1ncnc2c1ncn2[C@H]1C[C@H](OP(=O)(O)O)[C@@H](COP(=O)(O)O)O1,Potency,[1],inactive
same,Potency,Papain (Carica papaya),inactive
CC(N)=NCCCC[C@@H](N)C(=O)O,Potency,[1],inactive
same,Potency,Papain (Carica papaya),inactive
CC(=O)O[C@H]1CC2(C)[C@@H](C[C@@H](O)[C@H]3[C@@]4(C)CC[C@@H](O)[C@@H](C)[C@@H]4CC[C@@]32C)C1=C(CCC=C(C)C)C(=O)O (stereo partly specified),Potency,[1],inactive
same,Potency,Papain (Carica papaya),inactive
CC(=O)O[C@H]1Cc2ccccc2N(C(N)=O)c2ccccc21,Potency,[1],inactive
same,Potency,Papain (Carica papaya),inactive
COc1ccccc1N1CCN(CCN(C(=O)c2ccc(F)cc2)c2ccccn2)CC1,Potency,[1],inactive
same,Potency,Papain (Carica papaya),inactive
O[Si](CCCN1CCCCC1)(c1ccc(F)cc1)C1CCCCC1 (stereo unspecified),Potency,[1],inactive
same,Potency,Papain (Carica papaya),inactive
N[C@H](C(=O)O)[C@H](Cc1ccccc1)C(=O)O,Potency,[1],inactive
same,Potency,Papain (Carica papaya),inactive
Fc1ccc(CN(C2=NCCN2)c2c(Cl)cccc2Cl)cc1,Potency,[1],inactive
same,Potency,Papain (Carica papaya),inactive
same,activity,[5],-2.41%
same,"activity change, negative = inhibition",[6],6.96%
same,activity,[7],-23.8%
same,activity,[8],-2.64%
NC1(C(=O)O)CC1,Potency,[1],inactive
same,Potency,Papain (Carica papaya),inactive
N[C@@H](Cc1c[nH]c2ccccc12)C(=O)O,Potency,[1],inactive
same,Potency,Papain (Carica papaya),inactive
CCCCCCCCCC(=O)NC(CN1CCOCC1)[C@H](O)c1ccccc1 (stereo partly specified),Potency,[1],inactive
same,Potency,Papain (Carica papaya),inactive
NC(N)=NC(N)=Nc1ccccc1,Potency,[10],inactive
same,Potency,[11],inactive
same,Potency,[12],inactive
same,Potency,Papain (Carica papaya),inactive
COc1ccc2c(c1)c(CC(=O)O)c(C)n2C(=O)c1ccccc1,Potency,[12],inactive
same,Potency,Papain (Carica papaya),inactive
O=C(N[C@@H](Cc1ccccc1)C(=O)CCl)OCc1ccccc1,Potency,[12],inactive
same,Potency,Papain (Carica papaya),15.8 µM (active)
CCCN(CCc1ccccc1)C1CCc2c(O)cccc2C1 (stereo unspecified),Potency,[12],inactive
same,Potency,Papain (Carica papaya),inactive
O=c1onc2cnc3ccccc3n12,Potency,[12],inactive
CCCCCCCCCCC/C=C\C(C)(C)/C=C\CCCC(=O)O,Potency,[12],inactive
same,Potency,Papain (Carica papaya),inactive
CCCCCCC/C=C\CCCCCCCCC(=O)O,Potency,[12],inactive
CCC1(O)CC2CN(CCc3c([nH]c4ccccc34)[C@@](C(=O)OC)(c3cc4c(cc3OC)N(C)C3[C@]45CCN4CC=C[C@@](CC)([C@@H](OC(C)=O)[C@]3(O)C(=O)OC)[C@H]45)C2)C1 (stereo partly specified),Potency,[12],inactive
NC(=O)c1cc[n+](CC2=C(C(=O)O)N3C(=O)[C@@H](NC(=O)[C@@H](c4ccccc4)S(=O)(=O)[O-])[C@H]3SC2)cc1,Potency,[12],inactive
same,Potency,Papain (Carica papaya),inactive
C#CCn1c(=O)c2c(ncn2C)n(C)c1=O,Potency,[12],inactive
same,Potency,Papain (Carica papaya),inactive
N[C@@H](Cc1ccc(O)c(I)c1)C(=O)O,Potency,[12],inactive
same,Potency,Papain (Carica papaya),inactive
C/C(=C\c1ccc(C(=O)O)cc1)c1ccc2c(c1)C(C)(C)CCC2(C)C,Potency,[12],inactive
